According to article PMC5540273 (PLoS ONE, 2017):

Test system: FES
Conditions: concentration: 1 μM,replicates: in singlicate; n = 1
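Also: KINOMEscan kinase panel screen.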

Compound | %Inh [%]
Cl.Cl.NC[C@H](Cc1ccc(C(F)(F)F)cc1)NC(=O)c1cc(Br)c(-c2ccnc3[nH]ccc23)s1 [GSK1487252] | 0
Nc1nc(Nc2ccccc2)cc(-c2ccc3c(N)n[nH]c3c2)n1 [GSK2225749] | 0
CC(C)Nc1cc(-c2ccc3c(N)n[nH]c3c2)nc(N)n1 [GSK2221681] | 0
CC(C)N1C(=O)Cc2cc(Nc3ncc(C(F)(F)F)c(NCc4cccc(S(C)(=O)=O)c4)n3)ccc21 | 19
Cl.Cl.NC[C@H](CC1CCCCC1)NC(=O)c1cc(Br)c(-c2ccnc3[nH]ccc23)s1 [GSK1581427] | 0
CN(C)CC(O)COc1ccc(Nc2nccc(-c3cnn4nc(N5CCOCC5)ccc34)n2)cc1 (stereo not drawn) [GW767488] | 10
CCN(CC)CCOc1ccc(Nc2ncc3cc(-c4c(Cl)cccc4Cl)c(=O)n(C)c3n2)cc1 [SB-601273] | 98.1
Cc1n[nH]c2ccc(-c3cc(OC[C@@H](N)Cc4ccccc4)cnc3-c3ccoc3)cc12.O=C(O)C(F)(F)F.O=C(O)C(F)(F)F [GSK507358] | 20
Cc1occc1-c1nc(N)c(OC[C@@H](N)Cc2c[nH]c3ccccc23)cc1-c1cc2c(C)n[nH]c2cn1 [GSK1660450] | 0
C[C@@H]1CCN(C(=O)CC#N)C[C@@H]1N(C)c1ncnc2[nH]ccc12 | 0
Cl.Oc1cc(-c2nc(-c3ccccc3)[nH]c2-c2ccncc2)ccc1Cl [SB-386023] | 48
O=C(NCCCN1CCOC1=O)c1cnc(NCc2cc(Cl)ccc2Cl)nc1NC1CCCC1 | 26
